In PubChem BioAssay (Tox21):
Records with an inconclusive call do not appear. Values without a mark were called inactive. Calls of active or inactive are those of the source. The call rests on the fitted dose curve.

assay: p53 small molecule agonists, cell-based qHTS assay with human liver microsomes (AID 1963577); conditions: HCT-116 p53RE-bla with human liver microsomes, ratio, 16 h; series mostly up to 66 µM; activation: at the top concentration;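 further: p53 response element beta-lactamase reporter cells with liver microsomes plus NADPH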
From the text: National Center for Advancing Translational Sciences [NCATS]
Division of Preclinical Innovation [DPI]
U.S. Environmental Protection Agency [EPA]
National Institutes of Environmental Health Sciences [NIEHS]
National Toxicology Program [NTP]
U.S. Food and Drug Administration [FDA]
p53, a tumor suppressor protein, is activated following cellular insult, including DNA damage and other cellular stresses. The activation of p53 regulates cell fate by inducing DNA repair, cell cycle arrest, apoptosis, or cellular senescence. The activation of p53, therefore, is a good indicator of DNA damage and other cellular stresses. […] The activation of the reporter gene under culture conditions can be detected by fluorescence intensity.
Tox21 Assay Protocol Summary:
The p53RE-bla cells were dispensed at 4,000cells/3ul/well in 1536-well black-clear bottom plates. After the assay plates were incubated at 37 C, 5% CO2 incubator for 5 hours, 23 nL of compounds dissolved in DMSO, positive controls or DMSO only was transferred to the assay plate. Following compound addition, 3 uL of human liver microsomes (XenoTech, Kansas City, KS) at final concentration of 0.5 mg/mL and 1uL of Beta-Nicotinamide adenine dinucleotide 2-phosphate (NADPH) at final concentration of 0.5 mg/mL were transferred to the assay plate. The plates were incubated at 37 C for 16 hours. 1 uL of LiveBLAzer detection mixture was added to each well and the plates were incubated at room temperature in the dark for 2 h.
On the % scale 0 is the no-effect control and ±100 the full control effect.

Q: With `CCC(C)(NC(=O)c1cc(Cl)c(C)c(Cl)c1)C(=O)CCl` (stereo not given) as the molecule, how does the “activation” value read?
A: The value was -17.6%.

Q: With `CC(C)(Cl)[N+](=O)[O-]` as the molecule, how does the “activation” value read?
A: Its value is 0.515%.

Q: Which “activation” value does the source give for `Clc1ccc(C2(Cn3cncn3)CC(Br)CO2)c(Cl)c1` (stereo not given) here?
A: The value was 1.57%.

Q: With `CCN(C(C)=O)c1cccc(-c2ccnc3c(C#N)cnn23)c1` as the molecule, how does the “activation” value read?
A: Its value is -5.88% [at 30.3 µM].

Q: With `[F][Sn]([c]1ccccc1)([c]1ccccc1)[c]1ccccc1` as the molecule, how does the “activation” value read?
A: The value was -12.3%.

Q: For `CC(C)NCC(O)c1ccccc1Cl` (stereo not given), which “activation” value is on record?
A: Its value is 0.034% [at 30.3 µM].

Q: With `CC(Cl)(Cl)[N+](=O)[O-]` as the molecule, how does the “activation” value read?
A: The value was 1.29%.

Q: With `CCN(CCO)CCn1c(Cc2ccccc2)nc2c1c(=O)n(C)c(=O)n2C` as the molecule, how does the “activation” value read?
A: Its value is -9.12% [at 30.3 µM].

Q: Which “activation” value does the source give for `CCCCCCCCCCCCCCC(Br)C(=O)O` (stereo not given) here?
A: Its value is -0.0559%.

Q: Which “activation” value does the source give for `Oc1c(Br)c(Br)c(Br)c(Br)c1Br` here?
A: The value was 24%.

Q: With `Clc1ccc(CCC(Cn2ccnc2)Sc2c(Cl)cccc2Cl)cc1` (stereo not given) as the molecule, how does the “activation” value read?
A: The value was -1.41% [at 30.3 µM].

Q: Which Potency does the source give for `C[C@@H]1C[C@@H]([C@H](O)CC2CC(=O)NC(=O)C2)C(=O)[C@@H](C)C1` here?
A: The Potency was “inactive”.

Q: With `ClC(Cl)C(Cl)Cl` as the molecule, how does the “activation” value read?
A: Its value is 1.33%.

Q: Which “activation” value does the source give for `O=c1ssc(Cl)c1Cl` here?
A: Its value is 4.38%.

Q: Which “activation” value does the source give for `CC(C)[N+](=O)[O-]` here?
A: The value was 2.21%.

Q: Which Potency does the source give for `ClC1=C(Cl)[C@]2(Cl)[C@H]3[C@H]([C@@H]4C=C[C@H]3C4)[C@@]1(Cl)C2(Cl)Cl` here?
A: Its Potency is “inactive”.

Q: For `CN[C@@H](C)[C@H](O)c1ccccc1`, which “activation” value is on record?
A: Its value is -2.15% [at 30.3 µM].

Q: Which “activation” value does the source give for `Cc1cccc(Cc2cnc[nH]2)c1C` here?
A: The value was -5.1% [at 30.3 µM].

Q: With `COc1cccc2c1C(=O)c1c(O)c3c(c(O)c1C2=O)C[C@@](O)(C(=O)CO)CC3OC1CC(N2CCOC(OC)C2)C(O)C(C)O1` (stereo not given in full) as the molecule, how does the “activation” value read?
A: The value was -22.4% [at 30.3 µM].

Q: With `CC1(C)C(/C=C(\Cl)C(F)(F)F)C1C(=O)OC(C#N)c1cccc(Oc2ccccc2)c1` (stereo not given) as the molecule, how does the “activation” value read?
A: The value was 1.24%.

Q: With `CCN1CCCC1CNC(=O)C(O)(c1ccccc1)c1ccccc1` (stereo not given) as the molecule, how does the “activation” value read?
A: Its value is 1.13% [at 30.3 µM].

Q: Which “activation” value does the source give for `COC1CC(=C(c2cccs2)c2cccs2)C[N+](C)(C)C1` (stereo not given) here?
A: Its value is -1.54% [at 30.3 µM].

Q: Which “activation” value does the source give for `CCC1COC(Cn2cncn2)(c2ccc(Cl)cc2Cl)O1` (stereo not given) here?
A: The value was -7.14%.

Q: With `CC(=O)C(Cl)(Cl)Cl` as the molecule, how does the “activation” value read?
A: Its value is 0.77%.

Q: With `COC(=O)C(C)N(C(=O)c1ccco1)c1c(C)cccc1C` (stereo not given) as the molecule, how does the “activation” value read?
A: The value was -0.545%.

Q: Which “activation” value does the source give for `N#Cc1sc2c(=O)c3ccccc3c(=O)c=2sc1C#N` here?
A: The value was -9.02%.

Q: For `FC(F)OC(F)(F)C(F)Cl` (stereo not given), which “activation” value is on record?
A: Its value is -2.83%.

Q: With `C[C@]12CC[C@H]3[C@@H](CCC4=CC(=O)CC[C@@H]43)[C@@H]1CC[C@@H]2OC(=O)CCc1ccco1` as the molecule, how does the “activation” value read?
A: The value was -12% [at 30.3 µM].

Q: With `C=CC(=O)[O][Sn]([CH2]CCC)([CH2]CCC)[CH2]CCC` as the molecule, how does the “activation” value read?
A: The value was 9.19%.

Q: For `Clc1cc(Cl)c(-c2cc(Cl)c(Cl)cc2Cl)cc1Cl`, which “activation” value is on record?
A: Its value is -0.206% [at 30.3 µM].

Q: With `CC(C)(c1ccc(O)c(-c2ccccc2)c1)c1ccc(O)c(-c2ccccc2)c1` as the molecule, how does the “activation” value read?
A: The value was -4.95%.

Q: For `CCC[CH2][Sn]([CH2]CCC)([CH2]CCC)[CH2]CCC`, which “activation” value is on record?
A: The value was -12.6%.

Q: For `N[C@@H](Cc1ccc(Oc2cc(I)c(O)c(I)c2)c(I)c1)C(=O)O`, which “activation” value is on record?
A: The value was -5.51% [at 30.3 µM].

Q: For `CCOC(=O)NC(=S)Nc1ccccc1NC(=S)NC(=O)OCC`, which “activation” value is on record?
A: The value was -6.45%.

Q: For `N#CN=C1SCCN1Cc1ccc(Cl)nc1`, which “activation” value is on record?
A: Its value is -3.17%.

Q: With `OCC(c1ccc(Cl)cc1)c1ccc(Cl)cc1` as the molecule, how does the “activation” value read?
A: The value was -13%.

Q: Which “activation” value does the source give for `c1ccc(C2CC2)c(OCC2=NCCN2)c1` here?
A: The value was 2.79% [at 30.3 µM].

Q: Which “activation” value does the source give for `N#CCCSCCC#N` here?
A: Its value is 0.133%.

Q: For `Nc1ccc(Cl)cc1C(=O)c1ccccc1F`, which “activation” value is on record?
A: The value was -1.12% [at 30.3 µM].

Q: For `COc1ccc(C(=O)c2c(C)n(CCN3CCOCC3)c3ccccc23)cc1`, which “activation” value is on record?
A: Its value is -13.9% [at 30.3 µM].
